# Measurements: PubChem BioAssay (Tox21)
# Several values for one entry are separate records, joined by “and”; a condition that tells them apart may be missing. Equal values may be shown once. A number with no mark means an inactive call. Inconclusive results are not listed. A call without a number means that no potency is given here. Activity calls are given as the source filed them. Unless noted, calls come from the whole dose curve; as a rule, active = well fitted curve in the direction sought with a large enough effect in the repeat runs; inconclusive = weak or mixed curves; inactive = no such curve, though single readings can be large; an effect the other way counts as inactive or inconclusive.
# Legend:
# [1] = qHTS assay to identify small molecule antagonists of the glucocorticoid receptor (GR) signaling pathway - cell viability counter screen (AID 720693); note: nearly all actives have a fitted effect of over 55% in size; note: potency is the fitted concentration of half-maximal effect
# [2] = qHTS assay for identifying genotoxic compounds that show differential cytotoxicity against isogenic chicken DT40 cell lines with known DNA damage response pathways - wild type cell line (AID 743012); note: nearly all actives have a fitted effect of over 60% in size; note: potency is the fitted concentration of half-maximal effect
# Method in brief: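 Luminescent ATP viability signal (CellTiter-Glo, 30 min RT) recorded after wild type DT40 cells were incubated with compounds for 40 h at 37 C/5% CO2.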
# [3] = qHTS assay for identifying genotoxic compounds that show differential cytotoxicity against isogenic chicken DT40 cell lines with known DNA damage response pathways - Rev3 mutant cell line (AID 743014); note: nearly all actives have a fitted effect of over 55% in size; note: potency is the fitted concentration of half-maximal effect
# [4] = qHTS assay for identifying genotoxic compounds that show differential cytotoxicity against isogenic chicken DT40 cell lines with known DNA damage response pathways - Rad54/Ku70 mutant cell line (AID 743015); note: nearly all actives have a fitted effect of over 60% in size; note: potency is the fitted concentration of half-maximal effect
# [5] = qHTS assay to identify small molecule antagonists of the androgen receptor (AR) signaling pathway - cell viability counter screen (AID 743033; note: nearly all actives have a fitted effect of over 45% in size; note: potency is the fitted concentration of half-maximal effect)
# [6] = qHTS assay to identify small molecule antagonists of the androgen receptor (AR) signaling pathway using the MDA cell line - cell viability counter screen (AID 743041; note: nearly all actives have a fitted effect of over 45% in size; note: potency is the fitted concentration of half-maximal effect)
# Method in brief: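 Viability read by CellTiter-Fluor fluorescence in the same wells as the antagonist screen, added after 15.5 h of a 16 h, 37C exposure. Human breast carcinoma MDA-kb2 AR-luc cells, compounds co-dosed with agonist R1881.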
# [7] = target: Androgen receptor (Homo sapiens) (UniProt P10275); test: qHTS assay to identify small molecule antagonists of the androgen receptor (AR) signaling pathway (AID 743035; active = well fitted inhibition curve with a large enough effect in the signal ratio in the repeat runs, not every such curve was filed as active; the % refers to the signal ratio; note: potency is the fitted concentration of half-maximal effect)
# Chain of Androgen receptor (Homo sapiens) (P10275 whole entry, looked up): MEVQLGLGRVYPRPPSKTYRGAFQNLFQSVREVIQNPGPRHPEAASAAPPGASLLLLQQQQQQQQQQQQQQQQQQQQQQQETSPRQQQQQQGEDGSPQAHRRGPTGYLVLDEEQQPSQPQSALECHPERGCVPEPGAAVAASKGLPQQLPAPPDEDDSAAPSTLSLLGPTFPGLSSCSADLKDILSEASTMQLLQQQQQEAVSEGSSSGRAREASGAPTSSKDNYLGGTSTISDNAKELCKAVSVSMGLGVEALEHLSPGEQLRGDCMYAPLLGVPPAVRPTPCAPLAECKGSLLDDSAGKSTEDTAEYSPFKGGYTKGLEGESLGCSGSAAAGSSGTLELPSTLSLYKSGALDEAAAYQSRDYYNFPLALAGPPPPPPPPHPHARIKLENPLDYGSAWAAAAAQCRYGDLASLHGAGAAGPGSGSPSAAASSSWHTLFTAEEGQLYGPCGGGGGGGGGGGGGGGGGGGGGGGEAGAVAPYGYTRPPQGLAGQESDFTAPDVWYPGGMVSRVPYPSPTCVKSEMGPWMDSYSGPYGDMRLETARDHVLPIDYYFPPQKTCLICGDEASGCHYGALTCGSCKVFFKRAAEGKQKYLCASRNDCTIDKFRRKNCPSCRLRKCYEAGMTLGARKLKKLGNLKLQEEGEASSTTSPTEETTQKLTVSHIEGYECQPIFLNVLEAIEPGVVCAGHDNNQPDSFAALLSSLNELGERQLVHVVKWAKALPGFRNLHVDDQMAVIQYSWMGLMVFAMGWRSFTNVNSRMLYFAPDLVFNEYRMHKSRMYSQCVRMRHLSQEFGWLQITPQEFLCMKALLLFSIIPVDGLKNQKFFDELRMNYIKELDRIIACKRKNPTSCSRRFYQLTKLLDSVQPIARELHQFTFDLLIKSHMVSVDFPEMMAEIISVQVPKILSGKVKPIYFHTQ
# Method in brief: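 Quantitative HTS of the Tox21 10K library used HEK293 AR-UAS-bla cells stimulated with R1881 alongside compound for 16 h at 37C, followed by beta-lactamase FRET detection (LiveBLAzer B/G, 2 h, RT).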
# [8] = target: Androgen receptor (Homo sapiens) (UniProt P10275); test: qHTS assay to identify small molecule agonists of the androgen receptor (AR) signaling pathway (AID 743036; active = well fitted activation curve with a large enough effect in the signal ratio in the repeat runs, with a control signal flat, not every such curve was filed as active; the % refers to the signal ratio)
# Method in brief: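 Beta-lactamase under UAS control, stably integrated in HEK293 GripTite cells, reports receptor activation. After 16 h compound treatment, cells received FRET substrate for 2 h at room temperature before fluorescence reading.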
# [9] = target: Androgen receptor (Homo sapiens) (UniProt P10275); test: qHTS assay to identify small molecule agonists of the androgen receptor (AR) signaling pathway using the MDA cell line (AID 743040; note: nearly all actives have a fitted effect of over 20% in size)
# Method in brief: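 Luciferase agonist assay: 16 h compound exposure at 37C without CO2 in MDA-kb2 AR-luc cells, whose MMTV promoter responds to both AR and GR. Luminescence measured after 30 min room-temperature incubation with ONE-Glo.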
# [10] = target: Androgen receptor (Homo sapiens) (UniProt P10275); test: qHTS assay to identify small molecule antagonists of the androgen receptor (AR) signaling pathway using the MDA cell line (AID 743042; note: nearly all actives have a fitted effect of over 55% in size)
# Method in brief: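 Antagonist mode: compounds plus R1881 agonist added to MDA-kb2 AR-luc cells, incubated 16 h at 37C. Luciferase reporter luminescence quantified, with multiplexed CellTiter-Fluor readout for cell viability.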
SMILES,Potency [1],Potency [2],Potency [3],Potency [4],Potency [5],Potency [6],Potency [7],Potency [8],Potency [9],Potency [10]
Cc1c(N)cccc1[N+](=O)[O-],inactive,inactive,inactive,inactive,inactive,inactive,–,–,–,–
CCCCc1ncc(/C=C(\Cc2cccs2)C(=O)O)n1Cc1ccc(C(=O)O)cc1,inactive,inactive,inactive,inactive,inactive,inactive,–,–,–,–
COC(C)(C)CCO,inactive,inactive,inactive,inactive,inactive,inactive,–,–,–,–
CCCCNc1ccc(C(=O)OCCOCCOCCOCCOCCOCCOCCOCCOCCOC)cc1,inactive,inactive,inactive,inactive,inactive,inactive,–,–,–,–
CCN(CC)CCOC(=O)C(c1ccccc1)C1CCCCC1 (centres undefined),inactive,21.1 µM (active),10.6 µM (active),23.7 µM (active),inactive,inactive,–,–,–,–
CN1CCN(C(c2ccccc2)c2ccccc2)CC1,inactive,inactive,inactive,inactive,–,inactive,inactive,inactive,inactive,inactive
O=[N+]([O-])c1cccc(S(=O)(=O)O)c1,inactive,inactive,inactive,inactive,inactive,inactive,–,–,–,–
CC(C)=CCC/C(C)=C/CC/C(C)=C/CO,inactive,34.4 µM (active),54.5 µM (active),30.6 µM (active),–,inactive,–,–,–,–
CC(C)(COC(=O)c1ccccc1)COC(=O)c1ccccc1,inactive,54.5 µM (active),30.6 µM (active),48.6 µM (active),inactive,inactive,–,–,–,–
Cc1cccc(C)c1OCC(=O)N[C@@H](Cc1ccccc1)[C@@H](O)C[C@H](Cc1ccccc1)NC(=O)[C@H](C(C)C)N1CCCNC1=O,inactive,16.8 µM (active),16.8 µM (active),11.9 µM (active),–,–,–,–,inactive,–
COc1ccc(-c2nc3ccc(C4=NNC(=O)CC4C)cc3[nH]2)cc1 (centres undefined),inactive,11.9 µM (active),11.9 µM (active),18.8 µM (active),–,inactive,19 µM (active),–,inactive,inactive
Clc1ccc(Cn2c(CN3CCCC3)nc3ccccc32)cc1,inactive,4.03 µM (active),2.54 µM (active),7.17 µM (active),inactive,inactive,–,–,–,–
CCN(CC)CCNc1ccc(CNC=O)c2sc3ccc(OC)cc3c(=O)c12,38.9 µM (active),8.63 µM (active),9.69 µM (active),0.969 µM (active),–,inactive,–,–,–,–
O=S(=O)(Oc1ccc(Cl)cc1)c1ccccc1,inactive,inactive,61.1 µM (active),54.5 µM (active),inactive,inactive,–,–,–,–
CC(CSC(=O)c1ccccc1)C(=O)N1C[C@@H](Sc2ccccc2)C[C@H]1C(=O)O (some centres undefined),inactive,inactive,inactive,–,inactive,inactive,–,–,–,–
C=CC(=O)OCCOCCOCCOCCOC(=O)C=C,49.2 µM (active) and 48.5 µM (active),13.8 µM (active) and 12.1 µM (active),8.68 µM (active) and 6.06 µM (active),12.3 µM (active) and 9.6 µM (active),24.7 µM (active),30.4 µM (active),–,–,–,–
O=CC1CC=CCC1 (centres undefined),inactive,inactive,inactive,–,inactive,inactive,inactive,inactive,inactive,inactive
C=CC1CC2C=CC1C2 (centres undefined),inactive,inactive,inactive,inactive,inactive,inactive,–,–,–,–
CCCCCCCCCCCc1ccccc1,inactive,inactive,60.3 µM (active),–,inactive,inactive,–,–,–,–
C/C=C/C=C/CO,inactive,inactive,61.1 µM (active),–,inactive,inactive,–,–,–,–
CCCOC(C(=O)OC1CCN(C)CC1)(c1ccccc1)c1ccccc1,inactive,5.96 µM (active),7.5 µM (active),11.9 µM (active),–,inactive,–,–,–,–

SMILES,Potency [1],Potency [2],Potency [3],Potency [4],Potency [5],Potency [6],Potency [7],Potency [8],Potency [9],Potency [10]
ClCCOCCOCCCl,inactive,inactive,inactive,inactive,inactive,inactive,–,–,–,–
CC(=O)[O][Al][O]C(C)=O,inactive,inactive,inactive,inactive,inactive,inactive,–,–,–,–
Cn1c(=O)cc(Oc2ccc(F)cc2F)c2cnc(NCC(C)(C)O)nc21,inactive,inactive,–,27.3 µM (active),inactive,inactive,–,–,–,–
OC(CN1CCC(Cc2ccc(F)cc2)CC1)c1ccc(Cl)cc1 (centres undefined),inactive,–,1.68 µM (active),2.11 µM (active),inactive,inactive,inactive,inactive,inactive,inactive
COc1ccc(C(=O)c2ccc(OC)cc2O)c(O)c1,inactive,inactive,–,inactive,inactive,inactive,–,–,–,inactive
Cc1oc(-c2ccccc2)nc1CCOc1cccc2c1ccn2CCC(=O)O,inactive,inactive,–,–,inactive,inactive,–,–,–,–
C[Si](C)(CCCN)O[Si](C)(C)CCCN,inactive,inactive,–,–,inactive,inactive,–,–,–,–
CCC(Cl)CCC(Cl)C(Cl)CC(Cl)C(Cl)C(Cl)CCl (centres undefined),inactive,–,inactive,inactive,inactive,–,–,–,–,–
Nc1ccccc1S(=O)(=O)c1ccccc1,inactive,inactive,–,inactive,inactive,inactive,–,–,–,–
C1CCCNCCC1,inactive,–,inactive,inactive,inactive,inactive,–,–,–,–
Cc1cccc(C)c1NC(=O)CN(CC(=O)O)CC(=O)O,inactive,inactive,–,–,inactive,inactive,–,–,–,–
CC1(c2ccccc2)OC(C(=O)O)=CC1=O (centres undefined),inactive,inactive,–,–,inactive,inactive,–,–,–,–
Nc1cccc(S(=O)(=O)c2cccc(N)c2)c1,inactive,61.1 µM (active),–,61.1 µM (active),inactive,inactive,–,–,–,–
Nc1ncn([C@H]2C[C@H](O)[C@@H](CO)O2)c(=O)n1,inactive,0.106 µM (active),–,–,–,inactive,–,–,–,–
Cc1ncc(CO)c(C=O)c1O,inactive,inactive,–,inactive,inactive,inactive,–,–,–,–
O=C1OC(=O)C2C3C=CC(C3)C12 (centres undefined),inactive,inactive,–,–,inactive,inactive,–,–,–,–
CN1C[C@H]2c3ccccc3Oc3ccc(Cl)cc3[C@@H]2C1,inactive,26.6 µM (active),–,29.8 µM (active),inactive,inactive,–,–,–,–
COc1ccc(C(=O)Nc2nc3ccccc3c(NCc3ccccc3)c2C#N)cc1,inactive,27.3 µM (active),–,–,inactive,inactive,–,–,–,–
CC(=O)c1ccc2c(c1)N(CCCN(C)C)c1ccccc1S2,inactive,12.7 µM (active),–,–,inactive,inactive,–,–,–,–
CCCCC1=NC2(CCCC2)C(=O)N1Cc1ccc(-c2ccccc2-c2nn[nH]n2)cc1,inactive,inactive,–,inactive,inactive,inactive,–,–,–,–
CCCCCCCCCCCCCCCCOS(=O)(=O)O,inactive,inactive,–,–,inactive,inactive,inactive,inactive,inactive,inactive

SMILES,Potency [1],Potency [2],Potency [3],Potency [4],Potency [5],Potency [6],Potency [7],Potency [8],Potency [9],Potency [10]
CCOC(=O)C1=C[C@]2(CC)CCCN3CCc4c(n1c1ccccc41)[C@@H]32,inactive,10.6 µM (active) and 6.68 µM (active),–,–,inactive,inactive,–,–,–,–
CCOc1ccc(N)c([N+](=O)[O-])c1,inactive,inactive,–,–,inactive,–,–,–,–,–
S=C([S-])NCCNC(=S)[S-].[Mn+2],inactive,61.1 µM (active),–,61.1 µM (active),inactive,inactive,–,–,–,–
CCCCCCc1ccc(-c2ccc(C#N)cc2)cc1,inactive,inactive,–,–,inactive,inactive,–,–,–,–
C[C@@H]1C[C@H]2O[C@@]3(O[C@@H]2C(C)(C)O)[C@H](O)[C@@]2(C)[C@@H]4CC[C@H]5C(C)(C)[C@@H](O[C@@H]6OC[C@@H](O)[C@H](O)[C@H]6O)CC[C@@]56C[C@@]46CC[C@]2(C)[C@@H]13,inactive,inactive,–,–,inactive,inactive,–,inactive,inactive,inactive
CCN(CC)c1ccc2c(-c3ccccc3C(=O)O)c3ccc(=[N+](CC)CC)cc-3oc2c1,inactive,12.2 µM (active),–,8.63 µM (active),–,24.3 µM (active),–,–,–,–
CN(C)CCN(Cc1ccc(Cl)cc1)c1ccccn1,inactive,12.7 µM (active),–,–,inactive,inactive,–,–,–,–
CO[C@@H]1[C@H](OC(=O)/C=C/C=C/C=C/C=C/C(=O)O)CC[C@]2(CO2)[C@H]1[C@@]1(C)O[C@@H]1CC=C(C)C,inactive,1.9 nM (active) and 12.2 nM (active),–,–,inactive,inactive,–,–,–,–
Clc1ccc2c(c1)CCc1cccnc1C2=C1CCNCC1,inactive,5.31 µM (active),–,–,inactive,inactive,–,–,–,–
CCC(C)O (centres undefined),inactive,inactive,–,inactive,inactive,inactive,–,–,–,–
CCCCCCCCCCCCCCOS(=O)(=O)O,inactive,inactive,–,–,–,inactive,–,–,–,–
Cc1cc(N)c2cc(NC(=O)Nc3ccc4nc(C)cc(N)c4c3)ccc2n1,inactive,–,21.1 µM (active),16.8 µM (active),inactive,–,–,inactive,inactive,–
OCCN1CCN(CCCN2c3ccccc3C=Cc3ccccc32)CC1,inactive,5.96 µM (active) and 13.3 µM (active),–,8.41 µM (active) and 26.6 µM (active),inactive,inactive,–,–,–,–
OCCNCc1ccccc1,inactive,–,inactive,inactive,inactive,inactive,inactive,inactive,inactive,inactive
CC(C)(C)Cl,inactive,inactive,–,–,inactive,inactive,–,–,–,–
C=C(C)C(=O)OCCOCC,inactive,inactive,–,–,inactive,inactive,–,–,–,–
O=C(O)c1ccco1,inactive,–,inactive,inactive,inactive,inactive,–,–,–,–
O=C(NCCO[N+](=O)[O-])c1cccnc1,inactive,inactive,–,inactive,inactive,inactive,–,–,–,–
O=C(O)c1ccc(-n2nc(-c3ccccc3O)nc2-c2ccccc2O)cc1,–,13.3 µM (active),18.8 µM (active),18.8 µM (active),inactive,inactive,–,–,–,–
CC[N+](C)(CC)CCOC(=O)C(O)(c1ccccc1)C1CCCCC1 (centres undefined),–,inactive,inactive,inactive,inactive,–,–,–,–,–
CCC(CC)Nc1ccc(C)c(C)c1,inactive,–,–,–,inactive,inactive,–,–,–,–
